Tau fibril ThT = inhibitors of human tau fibril formation, thioflavin T binding. Potency, µM (top dose mostly 57.4 µM), actives largely listed as inhibitors. AID 1460. 270,000 tested, 2.1% active. recombinant tau K18 P301L, heparin-induced fibrillization, ThT fluorescence; also: nearly all actives have a fitted effect of over 55% in size
Target sequence (P10636 561-689 P618L limits assumed): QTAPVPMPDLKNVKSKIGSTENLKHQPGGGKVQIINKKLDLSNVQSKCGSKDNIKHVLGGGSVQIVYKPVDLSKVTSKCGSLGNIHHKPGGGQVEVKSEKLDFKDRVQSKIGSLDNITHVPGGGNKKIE
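Tau K18 P301L fragment (15 uM unlabeled plus 0.24 uM Alexa 594-labeled) in 100 mM sodium acetate pH 7 with compound, fibrillization induced by 20 uM heparin for 6 hr at 37 C. Thioflavin T (30 uM) added, fluorescence read after 1 hr (ex 450, em 510 nm).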
Tau fluor counter = counter-screen for tau fibril formation inhibitors; tau K18 P301L (four-repeat tau fragment) Alexa594 fluorescence, heparin fibrillization; Potency, µM (series often up to 57.7 µM); 280,000 tested, 0.93% active; also: nearly all actives have a fitted effect of over 55% in size
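Human K18 P301L tau (15 uM unlabeled plus 0.24 uM Alexa 594-labeled, final) in 100 mM sodium acetate pH 7 was mixed with compound and 20 uM heparin and incubated 6 hr at 37 C.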
KDM4E inh = JMJD2E (human) inhibition; JMJD2E catalytic domain, FDH-coupled NADH fluorescence (FDH is formaldehyde dehydrogenase); 230,000 tested, 1.6% active; Potency, µM (highest dose often 57.1 µM), most hits filed as inhibitors; AID 2147; active = well fitted inhibition curve with a large enough effect, not every such curve was filed as active; inconclusive = small, poorly fitted or top-dose-only effect, or another doubt; inactive = no such curve, though single readings can be large or run the other way; also: nearly all actives have a fitted effect of over 50% in size
Target sequence (B2RXH2 1-337 limits assumed): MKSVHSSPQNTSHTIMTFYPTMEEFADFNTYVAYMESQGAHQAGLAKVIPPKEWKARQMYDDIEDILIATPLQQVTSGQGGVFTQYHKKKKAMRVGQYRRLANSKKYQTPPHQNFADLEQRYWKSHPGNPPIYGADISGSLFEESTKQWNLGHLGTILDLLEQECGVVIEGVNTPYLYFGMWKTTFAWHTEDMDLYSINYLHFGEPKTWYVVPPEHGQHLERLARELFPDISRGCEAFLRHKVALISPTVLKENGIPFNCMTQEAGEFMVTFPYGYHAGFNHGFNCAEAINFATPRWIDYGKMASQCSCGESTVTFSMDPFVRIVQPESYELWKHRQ
Tau fibril FP = blocks human tau fibril formation measured by polarization; P10636; Potency, µM (highest dose often 57.7 µM), actives largely listed as inhibitors; K18 P301L tau heparin fibrillization, Alexa594 FP, 6 h; 280,000 tested, 0.39% active; AID 1468; also: nearly all actives have a fitted effect of over 55% in size
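Human K18 P301L fragment (15 uM unlabeled plus 0.24 uM Alexa 594-labeled) in 100 mM sodium acetate pH 7 with compound, aggregation induced by 20 uM heparin for 6 hr at 37 C. ThT (30 uM) added for 1 hr, then Alexa 594 FP read.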
FBPA coupling cs = coupling enzyme interference in Giardia aldolase counter-screen; activity change, negative = inhibition, % at 58.2 µM, hits read low; 290,000 tested, 0.67% active; coupling enzyme system counterscreen, AmpLite Red fluorescence; in the data active = activity change below about -30%
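Fluorescence at 525 nm excitation and 598 nm emission measured inhibition of the coupled detection system without aldolase. Compounds (at 57.5 uM final) were preincubated 10 min at room temperature with coupling enzyme reagent before a 20 min substrate/AmpLite Red step.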
Sfp inh = Sfp phosphopantetheinyl transferase inhibition | AID 1490 | Potency, µM, hits mostly inhibitors | Biochemical Sfp PPTase activity, qHTS | 310,000 tested, 3.5% active;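 also: the enzyme is Sfp with the accession as filed and its product quenches rhodamine fluorescence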
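With Hepes-Na pH 7.6 buffer containing 10 mM MgCl2, Sfp (15 nM) modified BHQ-2-YbbR (12.5 uM) using rhodamine-CoA (5 uM). Two reads 30 minutes apart at 525/598 nm yielded each well's rate.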
Numbers stand for hits; i = inactive; ? = inconclusive; nt = no result given; [ ] = remark or other dose. This is a sample that favours compounds with a hit; in the whole collection about 5.3% have one here. Unless noted, calls follow the shape of the dose curve; as a rule, active = well fitted curve in the direction sought with a large enough effect; inconclusive = small, poorly fitted or top-dose-only effect, or another doubt; inactive = no such curve, though single readings can be large; an effect the other way counts as inactive or inconclusive.

SMILES | Tau fibril ThT | Tau fluor counter | KDM4E inh | Tau fibril FP | FBPA coupling cs | Sfp inh
CC1=CC(=C(C#N)c2nc3ccccc3s2)C=C(C)N1CC1CCCO1 (centres undefined) | ? | 7.94µM[quencher] | i | ? | i | i
CCOc1ccc(CCNC(=O)c2cc3c(s2)-c2ccccc2OC3)cc1OCC | i | i | nt | i | nt | nt
Cc1[nH]c2ccccc2c1/C=N/NC(=O)c1cc(-c2ccccc2)n[nH]1 | nt | 15.8µM[quencher] | ? | ? | i | i
CCOC(=O)c1ccccc1NC(=O)CSc1nnnn1C1CCCCC1 | 14.1µM | ? | i | ? | i | i
CC1(C)CC(Cc2nc(=S)[nH][nH]2)C(=O)O1 (centres undefined) | i | i | i | i | i | 20µM
Cc1c(OCC(=O)NCCCN2CCOCC2)ccc2c1oc(=O)c1ccccc12 | nt | nt | nt | nt | nt | i
COc1cc(/C=C2/C(=O)NN(c3ccc(F)cc3)C2=O)cc(Cl)c1O | nt | nt | nt | nt | i | 44.7µM
c1ccc2c(Nc3ccc(N4CCOCC4)cc3)nc(N3CCOCC3)nc2c1 | nt | nt | nt | nt | i | i
Cc1cc(N/N=C(/CCC(=O)O)C(=O)O)nc2ccccc12 | i | i | ? | i | i | 50.1µM
N#CC1=C(N)C(C#N)(C#N)[C@H](c2ccncc2)[C@H]2CC3(CC=C12)OCCO3 | i | i | i | i | i | i
COC(=O)[C@@]1(Cc2ccc(OC)cc2)[C@H]2c3cc(C(=O)N(C)C)n(Cc4ccc(C)c(F)c4F)c3C[C@H]2CN1C(=O)c1ccccc1 | i | i | i | i | i | i
COc1cc(/C=C2\SC(c3ccc(C)cc3)=NC2=O)cc(OC)c1OC | 14.1µM | i | i | ? | i | ?
CCOc1cc(-c2nc(-c3ccc(-c4ccc(OC)cc4)nc3OC)no2)cc(OCC)c1OCC | i | i | nt | i | nt | nt
CCCCC(=O)Nc1ncc([N+](=O)[O-])s1 | i | i | i | i | i | i
CCOc1ccccc1Nc1cc(-c2ccccc2)nc(C)n1 | i | i | nt | i | nt | nt
Cc1ccc(Cl)cc1N1CCN(CCCNC(=O)Cn2ncc3c([nH]c4ccccc43)c2=O)CC1 | i | i | nt | i | nt | nt
Oc1c(/C=C/C=C/C=Nc2ccccc2)sc(=S)n1Cc1ccccc1 | 1.8µM | ? | ? | ? | i | ?
CCOC(=O)C1(C)C=C(Nc2ccc(O)cc2)C(=O)N1c1ccc(O)cc1 (centres undefined) | 14.1µM | ? | i | 28.2µM | -49.2 | 50.1µM
O=C(Nc1nc2ccc3ccccc3c2s1)c1ccc(N2CCCCC2)c([N+](=O)[O-])c1 | 4µM | i | i | i | i | i
c1ccc(Nc2cccc(Nc3ccccc3)n2)cc1 | 14.1µM | 12.6µM[quencher] | ? | i | i | i
CCN(CC)C(=O)CSc1nc2c(sc(=S)n2-c2ccccc2)c(=O)n1-c1ccc(OC)cc1OC | nt | nt | nt | nt | i | 22µM
Cc1cc(F)ccc1-n1nnc(C(N)=O)c1C | i | i | nt | i | nt | nt
CCCCC(=O)NC(=S)Nc1nnn(CCC)n1 | i | i | i | i | i | 14µM
COc1ccc(C(=O)CCN2CCN(c3ccc(OC)cc3)CC2)cc1 | nt | nt | nt | nt | i | i
CCOCC(O)CNc1ccccc1 (centres undefined) | i | i | i | i | i | i
SMILES | Tau fibril ThT | Tau fluor counter | KDM4E inh | Tau fibril FP | FBPA coupling cs | Sfp inh
c1cnc2ccc3ncccc3c2c1 | ? | i | 17.8µM | i | i | i
CCNc1nc2c(c(=O)[nH]c(=O)n2C)n1CC(C)C | i | i | i | i | i | i
CCCCOc1ccc(CNC(=O)c2cc3n(n2)CCCN(Cc2ccc(C)cc2)C3=O)cc1 | i | i | nt | i | nt | nt
COC(=O)c1c(-c2cccs2)csc1NC(=O)c1ccc(C(C)C)cc1 | ? | i | nt | ? | nt | nt
Nc1nc(-c2ccc(Cl)cc2)c(N=Nc2ccc(S(=O)(=O)N3CCOCC3)cc2)s1 | 14µM | 11µM[quencher] | i | ? | i | i
C[C@H]1Cc2c(-c3ccccc3)nc3c(c2CO1)CN(C(=O)NCc1ccco1)CC3 | i[11.5 µM] | i[11.6 µM] | i[11.4 µM] | i[11.6 µM] | i | i
CC1CCN(S(=O)(=O)c2ccc3nc(Nc4cccc(F)c4)ccc3c2)CC1 | i | ? | nt | 13µM | nt | nt
CCN1CCN(CC(=O)Nc2c(OC)cccc2OC)CC1 | nt | nt | nt | nt | i | 79µM
Cc1ccccc1C1C(C#N)=C2N=C(N)c3c(sc4c3CCCCC4)N2C2=C1C(=O)CCC2 (centres undefined) | ? | i | i | i | i | 50µM
COc1c(C=O)c(=O)[nH]c2c(OC)cccc12 | i | i | i | i | i | i
COc1cccc(NC(=O)Nc2cc(C(=O)O)ccc2N2CC3CC(C2)c2cccc(=O)n2C3)c1 (centres undefined) | nt | nt | nt | nt | nt | i
OC[C@@H]1O[C@H](OC2[C@@H](O)[C@@H](O)[C@@H](O)O[C@@H]2CO)[C@H](O)[C@@H](O)[C@@H]1OC1O[C@H](CO)[C@@H](O)[C@H](O)[C@@H]1O (some centres undefined) | nt | nt | nt | nt | i | i
